# Screening results: PubChem BioAssay, several laboratories
# Shown are actives, neighbours in structure and some others; about 3.1% of the full set was active somewhere.
# KCC2 mod: KCC2 (human) Cl- transport modulation. AID 1456. B-score of Tl+ flux slope (higher = more flux/activation; lower = inhibition) at 10 µM. 190,000 tested, 2.2% active. KCC2 cells, thallium flux FluoZin-2 fluorescence. Q9H2X9;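 active = thallium flux slope and its plate-corrected score both differing from the plate sample mean at a set confidence after two filtering rounds, in either direction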;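 also: slope of fluorescence scaled to starting intensity during 10 to 20 s after thallium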
# EP2 modulator: modulators of human EP2 prostaglandin E2 receptor | 260,000 tested, 0.83% active | P43116 | induction, % at 25 µM | EP2-expressing cells, cAMP HTRF FRET, PGE2 co-stimulation;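 active = compounds whose cAMP rise, as percent of the full-agonist control response, exceeds 60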;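 also: rat C6 glioma line stably carrying human EP2 under a CMV promoter; the protocol text gives 20 µM as final concentration; 100% = response of wells given 1 µM PGE2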
# Target sequence (P43116 whole entry, looked up): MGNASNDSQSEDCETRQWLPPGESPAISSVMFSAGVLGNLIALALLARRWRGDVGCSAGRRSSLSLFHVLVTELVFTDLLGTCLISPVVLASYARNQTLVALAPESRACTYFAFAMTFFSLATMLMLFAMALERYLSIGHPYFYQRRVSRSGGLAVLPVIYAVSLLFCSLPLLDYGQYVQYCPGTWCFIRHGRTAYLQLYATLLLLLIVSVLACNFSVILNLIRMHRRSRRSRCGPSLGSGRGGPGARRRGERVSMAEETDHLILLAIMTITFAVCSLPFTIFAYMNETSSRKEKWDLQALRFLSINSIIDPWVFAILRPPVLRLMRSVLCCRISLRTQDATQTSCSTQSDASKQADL
# S1P3 antag: blocks the human S1P3 receptor; CHO S1P3 NFAT-BLA reporter, FRET fluorescence, antagonist mode; inhibition, % at 4.98 µM; 170,000 tested, 0.27% active; AID 485;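 active = inhibition above the plate cutoff, the mean inhibition of test wells on that plate plus 3 SD, cut at about 28% in these data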;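 also: cells challenged with S1P at its EC80 of 0.8 µM; blue over green emission ratio from cleaved BLA substrate after 4 h stimulation; 0% = S1P-stimulated wells and 100% = unstimulated DMSO-only wells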
# Target sequence (Q99500 whole entry, looked up): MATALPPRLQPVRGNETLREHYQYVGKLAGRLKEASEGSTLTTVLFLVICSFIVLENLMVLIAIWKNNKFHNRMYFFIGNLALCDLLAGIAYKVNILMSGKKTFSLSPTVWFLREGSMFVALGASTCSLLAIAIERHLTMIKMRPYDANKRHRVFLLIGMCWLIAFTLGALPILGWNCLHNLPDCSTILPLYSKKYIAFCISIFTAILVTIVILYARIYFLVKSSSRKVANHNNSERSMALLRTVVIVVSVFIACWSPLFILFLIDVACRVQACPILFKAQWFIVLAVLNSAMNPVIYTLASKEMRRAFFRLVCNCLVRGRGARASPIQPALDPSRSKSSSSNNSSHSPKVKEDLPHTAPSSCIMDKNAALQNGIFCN
# PGE2 EP2 inh: blocks the human prostaglandin E2 receptor EP2 | 260,000 tested, 0.52% active | C6 glioma cells expressing human EP2, cAMP TR-FRET; cells stimulated with saturating PGE2 | P43116 | AID 1422 | inhibition, % at 25 µM;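 active = percent inhibition above 40 after rounding to a whole number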;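 also: rat C6 glioma host cells with rolipram phosphodiesterase inhibitor present; the protocol text gives 20 µM as final concentration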
# KCC2 secondary: KCC2 (human) modulation, secondary assay | shares compounds with KCC2 mod | HEK293-KCC2, thallium flux, FluoZin2 fluorescence; stronger effect = higher value | 3,700 tested, 15% active | AID 1713 | normalised thallium flux (F/F0 slope) at 10 µM;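 active = thallium flux slope above the same plate's solvent-only control mean plus 3 SD; inconclusive = the two replicate wells disagree; inactive = no significant difference from solvent-only control wells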
# KCC2 bumet counter: thallium flux persisting under bumetanide in KCC2 cells, counter-screen secondary assay | 3,700 tested, 49% active | shares compounds with KCC2 mod | normalized thallium flux at 10 µM | HEK293-KCC2 + bumetanide/ouabain, thallium flux FluoZin2; stronger effect = higher value;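 active = thallium entry rate above the same plate's blocked-transporter control wells by more than 3 SD; inconclusive = the two repeat wells disagree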;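 also: raw slope of fluorescence over initial fluorescence between 10 and 20 s after thallium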
# KCC2 sec2: confirmation of human KCC2 transport modulators; normalized thallium flux at 10 µM; AID 1715; 3,700 tested, 23% active; HEK293-KCC2, thallium flux FluoZin2 fluorescence; actives lie on both sides; F/F0 rise rate, 10–20 s post-thallium; shares compounds with KCC2 mod;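 active = thallium flux slope more than 3 SD above or below the plate's solvent-only control mean, mostly below; inconclusive = the two repeat wells disagreed; inactive = no significant shift from solvent-only controls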;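 also: raw slope with 0.1% DMSO as baseline and bumetanide as block control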
# HEK counter1: acts in parental HEK cells, KCC2 counter-screen. shares compounds with KCC2 mod. thallium flux rate (normalised fluorescence) at 10 µM. HEK293 parental cells, thallium flux FluoZin2, ouabain; baseline-ratio fluorescence slope, 10–20 s after thallium. 3,700 tested, 46% active;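 active = thallium flux rate significantly above the same plate's solvent-only control wells, beyond their mean plus 3 SD; inconclusive = the two replicate wells gave conflicting results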
# KCC2 retest ouab: KCC2 (human) modulation, ouabain retest | shares compounds with KCC2 mod | HEK293-KCC2, thallium flux FluoZin2 fluorescence; bidirectional: low = inhibitor, high = activator | raw Tl+ flux slope (below DMSO = inhibition, above = activation) at 10 µM | 3,700 tested, 48% active | AID 1717;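 active = thallium flux slope beyond 3 SD from same-plate DMSO control mean in most replicates, usually higher, sometimes lower; inconclusive = repeat tests gave conflicting results; inactive = no significant difference from controls in most replicates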;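 also: slope of initial-normalized fluorescence between seconds 10 and 20 after thallium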
# HEK counter2: counter-screen for KCC2 modulators: effect in parental HEK293 cells; shares compounds with KCC2 mod; thallium flux FluoZin-2 fluorescence slope; thallium flux slope at 10 µM; 3,700 tested, 33% active; AID 1718;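 active = thallium flux slope above the same plate's solvent-control mean plus 3 SD in both duplicate wells; inconclusive = duplicate wells that disagreed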;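 also: run without ouabain in cells lacking the KCC2 cotransporter; slope of fluorescence scaled to its starting value between 10 and 20 s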
# * hit, by the source's call; ? = inconclusive; / = not tested or not shown.
SMILES,KCC2 mod,EP2 modulator,S1P3 antag,PGE2 EP2 inh,KCC2 secondary,KCC2 bumet counter,KCC2 sec2,HEK counter1,KCC2 retest ouab,HEK counter2
CCNC(=O)C1CCN(S(=O)(=O)c2ccc(OC)c(OC)c2)CC1,/,-8,/,4,/,/,/,/,/,/
CN(C)C(=O)c1c(NC(=O)c2cccs2)sc2c1CCC(C(C)(C)C)C2 (configuration not stated),/,47,/,17,/,/,/,/,/,/
CCOc1ccc(Cn2c3ccc(OC)cc3c3nc4ccccc4nc32)cc1,0.91,18,4,5,/,/,/,/,/,/
COCc1cc(C)nc(OCC(=O)N/N=C/c2ccc(-c3cc([N+](=O)[O-])ccc3Cl)o2)c1C#N,6.8*,-4,-1,7,0.0072,0.015*,0.035,0.024*,0.027*,0.021*
S=c1[nH]cnc2scc(-c3ccc(Br)cc3)c12,48*,30,14,12,0.055*,0.14*,?,?,0.094*,0.027*
CC1CCCN(c2nc3c(c(=O)[nH]2)CN(Cc2ccc4ncccc4c2)CC3)C1 (configuration not stated),/,-43,/,3,/,/,/,/,/,/
CCCn1c(SCC(=O)Nc2cccc(F)c2)nnc1-c1ccco1,/,-29,/,18,/,/,/,/,/,/
Cc1nc2c(-c3ccc(F)cc3)c(C)nn2c(NCCCN2CCCC2=O)c1C,/,-123,/,/,/,/,/,/,/,/
CCCc1nc(SCC(=O)c2ccc(OC)cc2)c2c(=O)n(C)c(=O)n(C)c2n1,/,/,-13,/,/,/,/,/,/,/
Cc1cc(C=C2C(=O)c3ccccc3C2=O)c(C)n1-c1ccc(C(=O)O)cc1,-2.1,-40,-16,3,/,/,/,/,/,/
CC(=O)Nc1ccc(C(O)CN2CCC(O)(c3cccc(C)c3)CC2)cc1 (configuration not stated),/,-12,/,7,/,/,/,/,/,/
CC(=O)Nc1ccccc1NC(=O)C/C(C)=N/NC(=O)c1ccc([N+](=O)[O-])c(Cl)c1,0.65,30,1,8,/,/,/,/,/,/
O=c1cc(-c2ccccc2)nc(SCc2ccc(F)cc2)[nH]1,3.9*,32,3,14,0.0065,0.0048,0.027,0.0075,0.018,0.0099
O=C(c1ccccc1)N1CCN(CC(O)COc2ccc3ccccc3c2)CC1 (configuration not stated),/,-133,/,10,/,/,/,/,/,/
CC(C)Cc1[nH]c(=O)c(C#N)c2c1CCCC2,-0.5,30,/,2,0.016,0.0045,0.027,?,0.017,0.01
Cn1nc(C(F)(F)F)c(/C=N/OC(=O)c2ccccc2)c1Cl,0.27,12,/,0,/,/,/,/,/,/
COc1ccc(-c2cc(C(=O)NNC(=S)NC(=O)c3c(-c4ccccc4)noc3C)[nH]n2)cc1,-0.45,26,6,6,/,/,/,/,/,/
COC(=O)c1c(NC(=O)c2ccco2)sc2c1CCC2,-0.43,33,/,16,/,/,/,/,/,/
O=C(c1cccc(S(=O)(=O)NCc2ccccc2)c1)N1CCN(Cc2ccccc2)CC1,-2.7*,-22,/,7,0.0073,0.0061*,0.03,0.0072,0.018,0.011
CCCc1nn(CC(=O)O)c(=O)c2cc3ccsc3n12,/,-1,/,11,/,/,/,/,/,/
CC(C)OCCCn1c(-c2ccc(Br)cc2)c[nH]c1=S,9.5*,30,-9,4,0.0094,0.043*,0.036,0.02*,0.04*,0.013*
Cc1cccc(NC(=O)CSc2nnnn2-c2ccc3c(c2)CCC3)n1,/,-79,/,5,/,/,/,/,/,/
CCOC1=CC(c2ccc3c(c2)OCO3)CC(=O)c2c(C)oc(C)c21 (configuration not stated),/,10,/,5,/,/,/,/,/,/
N#Cc1cc2c(nc1SCC(O)CS(=O)(=O)Cc1ccccc1)CCCC2 (configuration not stated),-2.9*,1,-2,7,?,0.0053,0.032,0.0072,?,0.01
COc1ccc(N/C=C/c2nc(SC)nnc2C)cc1,-3*,-2,-9,17,0.0068,0.0022*,0.024*,0.004*,0.012*,0.0077*
SMILES,KCC2 mod,EP2 modulator,S1P3 antag,PGE2 EP2 inh,KCC2 secondary,KCC2 bumet counter,KCC2 sec2,HEK counter1,KCC2 retest ouab,HEK counter2
O=[N+]([O-])c1ccc(-c2nc3ccc([N+](=O)[O-])cc3[nH]2)cc1,/,-25,/,9,/,/,/,/,/,/
COc1ccc(-c2cc(C(F)(F)F)nc(SCC(=O)Nc3ccc(C)c(C)c3)n2)cc1OC,/,25,/,8,/,/,/,/,/,/
O=S(=O)(Nc1c(S(=O)(=O)c2ccccc2)c2nc3ccccc3nc2n1C1CCCCC1)c1ccccc1,-4.3*,34,-15,13,0.0083,0.006,0.034,0.0039,?,0.012
O=C(CSc1ncnc2sc3c(c12)CCCC3)c1ccccc1,2.8,21,/,24,/,/,/,/,/,/
O=C(c1cc(COc2c(F)cccc2F)on1)N1CCc2ccccc2C1,-4.4*,-47,-10,16,0.0063,0.0054,0.035,0.0038,0.015*,0.012
CCOC(=O)C(=O)Nc1nnc(-c2ccc(F)cc2)s1,/,-32,/,6,/,/,/,/,/,/
O=C(Nc1ccc(F)cc1)c1ccc(CSc2ccccc2)o1,-3.4*,-17,6,9,0.0079,0.0071,0.034,0.0038,0.015*,0.011
CCC1=NN2C(=N)/C(=C\c3cccn3-c3c(C)cccc3C)C(=O)N=C2S1,9*,-24,-2,8,?,0.028*,0.036,0.032*,0.03*,0.015*
Cc1ccc(/C=N/NC(=O)c2cccc([N+](=O)[O-])c2)o1,5.5*,1,-14,3,0.01,0.011*,0.033,0.012*,0.023,0.011
Cc1ccc(C(=O)N2CCCC2)cc1Br,-3.1*,-1,/,12,0.0096,?,0.034,0.0077,0.021,0.011
COc1ccccc1C1(NC(=O)c2cc(-c3cnn(C)c3)n[nH]2)CCCC1,/,-43,/,4,/,/,/,/,/,/
CCOC(=O)c1[nH]c(C=O)c(C(=O)OCC)c1C,26*,51,8,6,0.0059,0.051*,0.04*,0.029*,0.044*,0.031*
CC(=O)N/N=C/c1cc(C)n(-c2ccc(Br)cc2)c1C,-0.087,-3,-7,4,/,/,/,/,/,/
COc1ccc(OC)c(CC(=O)N2CCC(n3cnc4cccnc43)CC2)c1,/,-26,/,8,/,/,/,/,/,/
CCOc1cc(S(=O)(=O)N2CC(C)OC(C)C2)c(C)cc1C (configuration not stated),/,24,/,11,/,/,/,/,/,/
O=C(O)c1cc(/C=C\c2ccccc2)nc2ccccc12,/,-20,/,11,/,/,/,/,/,/
